Several values for one entry are separate records, joined by “and”; a condition that tells them apart may be missing. Equal entries are not always repeated. The panel holds about 83,000 compounds, 20% with a hit somewhere; the sample as a whole holds those more often.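 Compound tested at a single concentration for 48 hours in 96-well plates; a percent growth value below 10 was scored as active.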 Activity calls are given as the source filed them.
Experiments:
Experiment in all cases: NCI-60 one-dose screen, 48 h (100 = growth as untreated, 0 = no growth, -100 = all killed)
Conditions in all cases: 10 µM unless noted
[1] = system: DU-145 prostate
[2] = system: K-562 leukemia
[3] = system: MALME-3M melanoma
[4] = system: MDA-MB-231 breast
[5] = system: RXF 393 renal
[6] = system: SF-268 CNS
[7] = system: SF-295 CNS
[8] = system: SF-539 CNS
[9] = system: UACC-257 melanoma
[10] = system: M14 melanoma

Measured: growth

CCC(c1cccc(O)c1)C(CC)c1cccc(O)c1 (centres undefined)
inactive: [1] 86% | [2] 17.1% | [3] 54.8% | [4] 64.2% | [5] 79.5% | [6] 63.7% | [7] 58.3% | [8] 39.1% | [9] 71.8% | [10] 23.8%

Oc1c(Br)c(Br)c(O)c(Br)c1Br
inactive: [1] 112% | [3] 56.5% | [4] 116% | [5] 12.5% | [6] 108% | [7] 107% | [8] 119% | [9] 117% | [10] 110%
active: [2] 7.81%

COc1cc(/C=C(/C)C[N+](=O)[O-])ccc1O
inactive: [1] 101% | [2] 69.7% | [4] 89.8% | [5] 91.2% | [6] 101% | [7] 99.3% | [8] 105% | [9] 33.5% | [10] 83.2%
active: [3] -12.2%

CN=C(N)N/N=C(\C)c1ccc2c(c1)Cc1cc(/C(C)=N/NC(N)=NC)ccc1-2
active: [1] -35.5% | [2] -7.26% | [3] -65.5% | [4] -33.8% | [5] -21.2% | [6] -61% | [7] -28.1% | [8] -89% | [10] -85.7%
inactive: [9] 56.5%

CC(=O)C(=Cc1ccc(C=C(C(C)=O)C(C)=O)cc1)C(C)=O
active: [2] 2.87% | [3] -18.6% | [4] -3.61% | [5] -58.5% | [8] -1.57% | [10] 4.86%
inactive: [1] 23.6% | [6] 19.7% | [7] 86.4% | [9] 19.1%

N#CSCc1ccc(Cl)c(CSC#N)c1
active: [5] 5.61% | [10] 9.39%
inactive: [1] 16.4% | [2] 15.2% | [3] 63.7% | [4] 45.4% | [6] 36.4% | [7] 70.7% | [8] 15.2% | [9] 83.1%

CN1c2ccccc2C(C)(C)C12C=Cc1cc(O)ccc1O2 (centres undefined)
inactive: [1] 52.1% | [2] 12% | [3] 69.1% | [4] 60.9% | [5] 57.1% | [6] 15.4% | [7] 55.9% | [8] 25.8% | [9] 56.7% | [10] 17.9%

CCOC(=O)/C=C/c1ccc([N+](=O)[O-])o1
inactive: [1] 69.2% | [4] 67.8% | [5] 18.4% | [6] 76.2% | [7] 99.2% | [8] 68.3% | [9] 54.2% | [10] 70.1%
active: [2] 9.66% | [3] -6.92%

Cc1ccnc2c1ccc1c(C)ccnc12
inactive: [1] 27.4% | [2] 12% | [3] 19.1% | [4] 31.9% | [5] 26.2% | [6] 22.8% | [7] 18.3%
active: [8] -3.71% | [9] 2.29% | [10] -11.5%

Oc1c(Br)cc(Cl)cc1C(c1cc(Cl)cc(Br)c1O)C(Cl)(Cl)Cl
inactive: [1] 31.1% | [2] 13.7% | [5] 12% | [6] 21.9% | [8] 30.8% | [9] 33% | [10] 31.4%
active: [3] -0.8% | [4] -11.3% | [7] 9.03%

N[C@H](C(=O)O)[C@@H]1CC(Cl)=NO1
inactive: [1] 37.7% [20 µM] | [2] 20% [20 µM] | [3] 33.5% [20 µM] | [4] 43.4% [20 µM] | [5] 48.7% [20 µM] | [6] 25.5% [20 µM] | [7] 31.2% [20 µM] | [8] 21.4% [20 µM] | [9] 39.1% [20 µM] | [10] 16.9% [20 µM]

Cc1ccc2nc(-[n+]3cc4ccccc4cc3C)ccc2c1
inactive: [1] 53.6% | [2] 39.1% | [3] 44.2% | [4] 54.8% | [5] 91.2% | [6] 39.5% | [7] 33.3% | [8] 43.8% | [9] 11.4% | [10] 43.1%

Cc1c2ccccc2c(C)c2c1ccc1ccccc12
inactive: [1] 97.5% | [2] 85.1% | [3] 88.8% | [4] 89.8% | [5] 96.3% | [6] 98.5% | [7] 96.9% | [8] 92.3% | [9] 94.7% | [10] 86.8%

NC(N)=N/N=C/c1ccc([N+](=O)[O-])o1
inactive: [1] 91.5% | [2] 94.6% | [3] 68.1% | [4] 105% | [5] 95.7% | [6] 90.3% | [7] 93.4% | [8] 104% | [9] 67.1% | [10] 99.1%

S=C(NCCNC(=S)[S][Sn]([c]1ccccc1)([c]1ccccc1)[c]1ccccc1)[S][Sn]([c]1ccccc1)([c]1ccccc1)[c]1ccccc1
active: [1] -96.1% | [3] -70.4% | [4] -82.1% | [5] -99.7% | [6] -90.9% | [7] -83.5% | [8] -81.7% | [9] -100% | [10] -94%

O=C1c2ccccc2C(=O)N1c1ccccc1
inactive: [1] 109% | [2] 106% | [3] 105% | [4] 89.7% | [5] 112% | [6] 108% | [7] 94.9% | [8] 103% | [9] 101% | [10] 106%

O=C(CC1(O)C(=O)Nc2c(Cl)ccc(Cl)c21)c1ccc(Cl)cc1Cl (centres undefined)
inactive: [1] 103% | [2] 93.6% | [3] 100% | [4] 109% | [5] 94.5% | [6] 97.4% | [7] 100% | [8] 103% | [9] 78.8% | [10] 89.2%

N#CC1C(=O)SC2c3ccccc3C(=O)c3ccccc3C12 (centres undefined)
inactive: [1] 107% | [2] 94.9% | [3] 101% | [4] 98% | [5] 101% | [6] 101% | [7] 113% | [8] 114% | [9] 101% | [10] 109%

O=C(/C=C\c1ccccc1)N1c2ccccc2CC1c1c[nH]c2ccccc12 (centres undefined)
inactive: [1] 89.7% | [2] 65.9% | [3] 85.4% | [4] 60.8% | [5] 93.4% | [6] 75.2% | [7] 68.7% | [8] 95.1% | [9] 88.8% | [10] 71.6%

C[n+]1c(/C=C/c2ccc([N+](=O)[O-])cc2)ccc2ccccc21
inactive: [1] 104% | [2] 88.7% | [3] 90.9% | [4] 115% | [5] 92.9% | [6] 102% | [7] 100% | [8] 103% | [9] 106% | [10] 101%

N#Cc1ccc([N+](=O)[O-])o1
inactive: [1] 111% | [2] 105% | [3] 118% | [4] 105% | [5] 113% | [6] 103% | [7] 99.6% | [8] 101% | [9] 79.7% | [10] 97.9%

N#CSCc1c(Cl)cccc1Cl
inactive: [1] 21% | [2] 83.8% | [3] 47.1% | [4] 80.4% | [5] 50.1% | [6] 53.3% | [7] 94.8% | [8] 88.5% | [9] 79.5%
active: [10] 9.86%

CNC(=O)N/N=C/c1ccc([N+](=O)[O-])o1
inactive: [1] 104% | [2] 96.5% | [3] 112% | [4] 97.6% | [5] 115% | [6] 94.2% | [7] 107% | [8] 110% | [9] 87.8% | [10] 102%

CC1OC2CC(=O)OC2C2=C1C(=O)c1c(O)cccc1C2=O (centres undefined)
active: [1] -98.3% | [2] -7.94% | [3] -77.4% | [4] -65.9% | [5] -96.4% | [6] -92.9% | [7] -8.69% | [8] -89.5% | [9] -78.5% | [10] -87.7%

O=C(O)c1ccc2c3c(ncnc13)-c1ccccc1C2=O
active: [1] -100% | [3] -68.6% | [10] -59%
inactive: [2] 74.5% | [4] 89.6% | [5] 73.5% | [6] 90% | [7] 62.3% | [8] 63.1% | [9] 37.8%

CC(C)(C)c1ccc(O)c(C2CCCCC2)c1
inactive: [1] 102% | [2] 89.8% | [3] 115% | [4] 106% | [5] 90.9% | [6] 99.4% | [7] 130% | [8] 121% | [9] 86.6% | [10] 122%

Cc1cc(N)c2ccccc2[n+]1CCCCCCCCCC[n+]1c(C)cc(N)c2ccccc21
-15.7% (active) and 10.5% (inactive): [3]
31.3% (inactive) and -73.8% (active): [1]
active: [2] -7.04% and -39.8% | [5] -30.2% | [7] -45.6% and 8.47% | [8] -8.43% and -37.4% | [10] 3.53%
18.9% (inactive) and 1.88% (active): [4]
33.5% (inactive) and 5.36% (active): [9]
inactive: [6] 23.2% and 27.9%

From PubChem BioAssay (NCI)
